Measurements reported in the supplement of paper PMC8285479.
Where a name gives a salt, the structure may show the parent alone. ± gives the standard deviation of the averaged measurements. The full ranking holds about 1,900 compounds; the median of “normalised cell viability (NPI; 0 = phenylarsine oxide control, 1 = DMSO control)” is about 1, and the lowest 2% start at about 0.039. Only a selection was taken, and the lowest values are over-represented in it overall.

System: NCI-H1944
Test: normalised cell viability (NPI; 0 = phenylarsine oxide control, 1 = DMSO control) (fraction of DMSO control); NCI-H1944 is a non-small cell lung cancer line; higher = more viable cells (less compound toxicity)
Details: 6 days
[1] = glucocorticoid arm: hydrocortisone 2.75 uM co-treatment, compound 1 µM
[2] = glucocorticoid arm: hydrocortisone 2.75 uM co-treatment, compound 5 µM
[3] = glucocorticoid arm: hydrocortisone 2.75 uM pre-treated 2 days and continued, compound 1 µM
[4] = glucocorticoid arm: hydrocortisone 2.75 uM pre-treated 2 days and continued, compound 5 µM
[5] = glucocorticoid arm: vehicle, compound 1 µM
[6] = glucocorticoid arm: vehicle, compound 5 µM
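Further: CTB read-out in 384-well plates, triplicate wells, NPI normalised per plate against 1 µM phenylarsine oxide (0) and 0.1% DMSO (1) controls.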

Row | SMILES | normalised cell viability [1] | normalised cell viability [2] | normalised cell viability [3] | normalised cell viability [4] | normalised cell viability [5] | normalised cell viability [6]
1 | CN[C@@H]1C[C@H]2O[C@@](C)([C@@H]1OC)n1c3ccccc3c3c4c(c5c6ccccc6n2c5c31)C(=O)NC4 [Staurosporine] | 0.0825 ± 0.0098 | 0.0186 ± 0.003 | 0.246 ± 0.01 | 0.0923 ± 0.017 | 0.0216 ± 0.0022 | 0.00445 ± 0.0013
2 | C[C@@H](N)Cc1cnc[nH]1 [Histamine, R(-)-alpha-methyl-, dihydrochloride] | 0.997 ± 0.0027 | 0.997 ± 0.011 | 1 | 0.994 ± 0.014 | 0.9917 ± 0.0045 | 0.9963 ± 0.0032
3 | NC(CP(=O)(O)O)C(=O)O (racemic) [(±)-2-Amino-3-phosphonopropionic acid] | 0.993 ± 0.0066 | 0.9903 ± 0.0093 | 1.005 ± 0.0087 | 1 ± 0.013 | 0.9877 ± 0.0049 | 0.998 ± 0.013
4 | CCc1c(C(=O)OC)ncc2[nH]c3cc(OC)c(OC)cc3c12 [Methyl 6,7-dimethoxy-4-ethyl-beta-carboline-3-carboxylate] | 1.01 ± 0.016 | 1.023 ± 0.0058 | 1.01 ± 0.01 | 1.03 ± 0.01 | 0.9997 ± 0.0091 | 1.003 ± 0.0058
5 | COc1cc(CC(C)N)c(OC)cc1I (racemic) [(±)-DOI hydrochloride] | 1.01 ± 0.01 | 0.983 ± 0.023 | 0.998 ± 0.013 | 1.02 ± 0.01 | 0.998 ± 0.0035 | 0.994 ± 0.004
6 | Oc1ncc(N(CCCl)CCCl)c(O)n1 [Uracil mustard] | 0.972 ± 0.007 | 1.06 ± 0.011 | 1.043 ± 0.0058 | 1.033 ± 0.0058 | 0.244 ± 0.021 | 1.01 ± 0.011
7 | C[C@@]12C(=O)OC(=O)[C@]1(C)[C@H]1CC[C@@H]2O1 [Cantharidin] | 0.9967 ± 0.0035 | 0.00641 ± 0.0033 | 1.05 ± 0.021 | 0.12 ± 0.057 | 0.9873 ± 0.0032 | 0.00459 ± 0.0027
8 | CN(N=O)c1ccc(O)c(O)c1 [Me-3,4-dephostatin] | 1.017 ± 0.0058 | 1.01 ± 0.017 | 1.007 ± 0.0058 | 1.05 ± 0.086 | 1.01 ± 0.011 | 1.02 ± 0.01
9 | CCCN1CCC[C@@H](c2cccc(C#N)c2)C1 [S(-)-DS 121 hydrochloride] | 1.017 ± 0.0058 | 0.972 ± 0.034 | 1.01 ± 0.01 | 0.985 ± 0.033 | 1.02 | 1.04 ± 0.047
10 | NCc1cc(O)no1 [Muscimol hydrobromide] | 1.006 ± 0.0069 | 0.993 ± 0.015 | 1.01 ± 0.013 | 0.992 ± 0.031 | 1.01 | 1.003 ± 0.0061
11 | CCCN1CCC[C@@H]2Cc3n[nH]cc3C[C@H]21 [(-)-Quinpirole hydrochloride] | 0.982 ± 0.006 | 0.992 ± 0.018 | 0.867 ± 0.22 | 1.01 ± 0.016 | 0.985 ± 0.0087 | 0.9927 ± 0.0045
12 | CCCN1CCC[C@@H]2Cc3n[nH]cc3C[C@H]21 (racemic) [(±)-Quinpirole dihydrochloride] | 1.013 ± 0.0058 | 1.01 ± 0.036 | 0.893 ± 0.19 | 1.03 ± 0.01 | 1.013 ± 0.0058 | 1.01 ± 0.011
13 | CCN(CCCl)CCOC(C)=O [Acetylethylcholine mustard hydrochloride] | 1.01 ± 0.015 | 1.02 ± 0.034 | 1.01 ± 0.013 | 1.11 ± 0.061 | 0.995 ± 0.0046 | 1.01 ± 0.015
14 | N.N.[Cl][Pt][Cl] [Cisplatin] | – | – | 1.01 | – | – | –
15 | Cn1c(CCCC(=O)O)nc2cc(N(CCCl)CCCl)ccc21 [bendamustine hydrochloride] | 1.02 ± 0.011 | 0.348 ± 0.02 | 1.007 ± 0.0058 | 0.7867 ± 0.0031 | 0.9937 ± 0.006 | 0.0218 ± 0.0032
16 | O=[N+]([O-])c1ccc(O[C@@H]2O[C@H](CO)[C@@H](O)[C@H](O)[C@H]2F)c([N+](=O)[O-])c1 [2,4-Dinitrophenyl 2-fluoro-2-deoxy-beta-D-glucopyranoside] | 0.9917 ± 0.004 | 0.989 ± 0.02 | 0.991 ± 0.023 | 0.974 ± 0.03 | 0.9807 ± 0.0021 | 0.9817 ± 0.0064
17 | Cc1o[nH]c(=O)c1CC(N)C(=O)O (racemic) [(±)-AMPA hydrobromide] | 0.995 ± 0.016 | 0.983 ± 0.016 | 0.999 ± 0.0095 | 0.994 ± 0.025 | 0.982 ± 0.0027 | 0.98 ± 0.007
18 | CC(N)c1cccc(Cl)c1Cl (racemic) [(±)-2,3-Dichloro-alpha-methylbenzylamine hydrochloride] | 1.006 ± 0.0075 | 1.02 ± 0.011 | 1.003 ± 0.0064 | 1.013 ± 0.0058 | 0.9993 ± 0.0097 | 1.001 ± 0.0081
19 | CCCCN1[C@@H]2CC[C@H]1CC(OC(c1ccc(F)cc1)c1ccc(F)cc1)C2 (some centres undefined) [JHW 007 hydrochloride] | 0.969 ± 0.017 | 0.629 ± 0.055 | 0.987 ± 0.011 | 0.969 ± 0.011 | 0.993 ± 0.003 | 0.228 ± 0.12
20 | CC(N)C(O)c1ccc(O)c(O)c1 (single isomer, unassigned; (-)) [(-)-alpha-Methylnorepinephrine] | 1.01 ± 0.012 | 0.971 ± 0.044 | 0.995 ± 0.013 | 0.958 ± 0.034 | 0.9967 ± 0.0058 | 0.9977 ± 0.0032
21 | C/C=C(/C)C(=O)O[C@H]1C(C)=C2[C@H]([C@@H]1OC(=O)CCCCCCC)[C@@](C)(OC(C)=O)C[C@H](OC(=O)CCC)[C@@]1(O)[C@H]2OC(=O)[C@@]1(C)O [Thapsigargin] | 0.0778 ± 0.015 | 0.0411 ± 0.016 | 0.215 ± 0.062 | 0.101 ± 0.029 | 0.0393 ± 0.014 | 0.00585 ± 0.0031
22 | Clc1ccc(N2CC3CCC(C2)N3)nn1 | 1.003 ± 0.0064 | 0.979 ± 0.012 | 0.9903 ± 0.0074 | 0.9827 ± 0.004 | 0.9863 ± 0.0075 | 0.9843 ± 0.0086
23 | C[C@@H]1O[C@@H](O[C@H]2C[C@@H](O)[C@]3(CO)[C@H]4[C@H](O)C[C@]5(C)[C@@H](C6=CC(=O)OC6)CC[C@]5(O)[C@@H]4CC[C@]3(O)C2)[C@H](O)[C@H](O)[C@H]1O [Ouabain] | 0.00947 ± 0.006 | 0.00628 ± 0.0019 | 0.0931 ± 0.013 | 0.07 ± 0.028 | 0.00711 ± 0.0021 | 0.00424 ± 0.002
24 | C[C@@H]1O[C@@H](O[C@H]2C[C@@H](O)[C@]3(CO)[C@H]4[C@H](O)C[C@]5(C)[C@@H]([C@@H]6COC(=O)C6)CC[C@]5(O)[C@@H]4CC[C@]3(O)C2)[C@H](O)[C@H](O)[C@H]1O [Dihydroouabain] | 1.027 ± 0.0058 | 0.0138 ± 0.013 | 1.01 ± 0.015 | 0.143 ± 0.081 | 0.98 ± 0.017 | 0.00677 ± 0.002
25 | NC(CCP(=O)(O)O)C(=O)O (racemic) [(±)-2-Amino-4-phosphonobutyric acid] | 0.9883 ± 0.0042 | 0.998 ± 0.0017 | 1.01 ± 0.014 | 1 ± 0.042 | 0.9923 ± 0.0071 | 0.9973 ± 0.0025
26 | N[C@H](C(=O)O)c1cc(O)no1 (racemic) [(±)-Ibotenic acid] | 1.002 ± 0.0072 | 1 ± 0.032 | 0.991 ± 0.024 | 1.04 ± 0.096 | 0.9837 ± 0.0055 | 0.987 ± 0.012
27 | Oc1cc2c(cc1O)[C@H]1c3ccccc3CN[C@@H]1CC2 (racemic) [Dihydrexidine hydrochloride] | 1.002 ± 0.0068 | 0.995 ± 0.005 | 1.002 ± 0.0076 | 0.994 ± 0.018 | 0.9917 ± 0.0059 | 0.9897 ± 0.0031
28 | CS(=N)(=O)CC[C@H](N)C(=O)O (stereo partly drawn) [L-Methionine sulfoximine] | 1.003 ± 0.0058 | 1.01 ± 0.024 | 0.998 ± 0.01 | 0.948 ± 0.093 | 0.9987 ± 0.0023 | 1 ± 0.013
29 | NC(Cn1oc(=O)[nH]c1=O)C(=O)O (single isomer, unassigned; (+)) [(+)-Quisqualic acid] | 1.01 ± 0.01 | 0.973 ± 0.028 | 1.01 ± 0.031 | 1.01 ± 0.021 | 1.01 ± 0.012 | 1.005 ± 0.0087
